Holding throughout (set-up): scale not given: direction of the effect not stated beside the values
Test [1] concerns the target Protein translocase subunit SecA (Escherichia coli (strain K12)) (UniProt P10408). The test can be described thus: Assay to Identify E. coli SecA ATPase Inhibitors. The note with it: 30 µM. It counts as functional.
The target of test [2] is T1, Ubiquitin-activating enzyme e1, putative (Leishmania donovani (strain BPK282A1)) (UniProt E9BSI1).
T1 sequence (whole entry): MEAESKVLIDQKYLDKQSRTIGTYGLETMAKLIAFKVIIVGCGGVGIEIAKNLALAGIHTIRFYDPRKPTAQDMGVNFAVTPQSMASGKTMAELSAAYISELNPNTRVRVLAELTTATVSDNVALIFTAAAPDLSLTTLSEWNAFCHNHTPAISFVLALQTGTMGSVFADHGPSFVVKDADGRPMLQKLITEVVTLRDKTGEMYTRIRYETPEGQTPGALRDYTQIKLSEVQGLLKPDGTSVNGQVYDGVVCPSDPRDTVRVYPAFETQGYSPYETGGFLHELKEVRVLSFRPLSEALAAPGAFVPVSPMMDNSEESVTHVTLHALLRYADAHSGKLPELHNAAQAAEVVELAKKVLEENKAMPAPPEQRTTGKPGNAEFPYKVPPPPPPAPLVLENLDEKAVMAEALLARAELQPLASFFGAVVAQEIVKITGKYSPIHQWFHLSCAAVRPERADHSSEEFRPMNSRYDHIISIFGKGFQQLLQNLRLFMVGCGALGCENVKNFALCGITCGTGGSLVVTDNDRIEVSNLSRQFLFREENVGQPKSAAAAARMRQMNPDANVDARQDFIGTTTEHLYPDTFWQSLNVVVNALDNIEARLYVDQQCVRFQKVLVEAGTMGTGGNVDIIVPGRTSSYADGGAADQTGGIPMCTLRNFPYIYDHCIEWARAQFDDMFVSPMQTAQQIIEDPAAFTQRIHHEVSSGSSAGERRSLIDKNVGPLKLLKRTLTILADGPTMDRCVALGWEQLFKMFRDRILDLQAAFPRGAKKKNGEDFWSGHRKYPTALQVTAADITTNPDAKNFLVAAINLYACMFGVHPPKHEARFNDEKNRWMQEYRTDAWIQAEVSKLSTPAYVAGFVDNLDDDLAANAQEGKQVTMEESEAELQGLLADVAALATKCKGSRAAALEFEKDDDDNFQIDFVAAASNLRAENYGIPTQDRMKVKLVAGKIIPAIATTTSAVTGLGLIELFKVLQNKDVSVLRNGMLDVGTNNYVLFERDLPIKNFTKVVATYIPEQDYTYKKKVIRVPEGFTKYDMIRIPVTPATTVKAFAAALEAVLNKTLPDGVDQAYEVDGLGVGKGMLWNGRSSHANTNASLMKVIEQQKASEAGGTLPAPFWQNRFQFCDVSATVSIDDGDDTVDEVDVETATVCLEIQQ
Put plainly: Leishmania donovani Ubiquitin Activating Enzyme (LdE1). The class given is functional. Conditions: 30 µM.

In test [3] the target is AMP-activated protein kinase, AMPK (Homo sapiens) (UniProt P54646+O43741+P54619+Q9UGJ0+Q9Y478+Q13131+Q9UGI9). The test can be described thus: AMP-dependent Kinase enzyme assay. An in vitro enzyme assay that detects ADP turnover that is directly proportional to AMPK activity. This uses naive AMPK that is activated during the assay with MK-8722. The class given is functional. The note with it: 30 µM.

Test [4] concerns the target Sialic acid-binding Ig-like lectin 9 (Homo sapiens) (UniProt Q9Y336). The test can be described thus: Hs-Siglec9 ALPHAscreen SOP 20170721. Conditions: 10 µM. (Bead proximity is the source of the signal in Alpha formats.)
The test system of a further test is Trypanosoma cruzi. Put plainly: Trypanosoma cruzi phosphomannomutase and mannose-1-phosphate guanylyltransferase assay. Conditions: 10 µM. The class given is functional.
For test [5], the target named is T2, Arginase-2, mitochondrial (Homo sapiens) (UniProt P78540).
T2 sequence (whole entry): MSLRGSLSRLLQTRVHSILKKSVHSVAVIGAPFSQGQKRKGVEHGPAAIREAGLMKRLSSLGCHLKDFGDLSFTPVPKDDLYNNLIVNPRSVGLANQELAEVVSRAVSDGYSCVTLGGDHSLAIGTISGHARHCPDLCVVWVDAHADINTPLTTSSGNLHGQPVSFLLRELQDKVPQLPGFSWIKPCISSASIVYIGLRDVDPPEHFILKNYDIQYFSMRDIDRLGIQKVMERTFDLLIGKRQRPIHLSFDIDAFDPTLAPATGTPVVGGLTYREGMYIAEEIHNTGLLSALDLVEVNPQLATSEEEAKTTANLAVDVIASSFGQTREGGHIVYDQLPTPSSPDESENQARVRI
The test can be described thus: in vitro enzyme assay to detect the production of urea directly proportional to the activity of Arginase II. Also: in the data most compounds retested in dose-response had high values. The class given is functional. Conditions: 33.3 µM.

The target of test [6] is T3, Proteasome subunit beta (Trypanosoma cruzi) (UniProt O96673).
T3 sequence (whole entry): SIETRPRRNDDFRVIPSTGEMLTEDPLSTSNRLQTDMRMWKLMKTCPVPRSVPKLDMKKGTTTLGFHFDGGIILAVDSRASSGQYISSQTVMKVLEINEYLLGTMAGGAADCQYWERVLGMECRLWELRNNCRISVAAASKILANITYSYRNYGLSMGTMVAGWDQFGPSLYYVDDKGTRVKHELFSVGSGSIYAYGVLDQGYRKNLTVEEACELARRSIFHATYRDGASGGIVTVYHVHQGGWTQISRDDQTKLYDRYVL
Put plainly: Trypanosoma cruzi proteasome chymotrypsin-like activity (TcProtChymo) assay. Also: in the data most compounds retested in dose-response had high values. The class given is functional. Conditions: 9.37 µM.

A further test is filed under the species Homo sapiens. The test can be described thus: To identify inhibition of the IFN signalling (Jak-Stat) pathway via expression of an eGFP reporter gene under the control of an IFN-stimulated response element (ISRE) containing MxA promoter. The class given is functional. The note with it: 30 µM. In general terms: Reporter assays use an easily measured gene product as a stand-in for the process of interest.

For test [7], the target named is T4, Tyrosyl-tRNA synthetase, putative (Trypanosoma cruzi (strain CL Brener)) (UniProt Q4DSP6).
T4 sequence (whole entry): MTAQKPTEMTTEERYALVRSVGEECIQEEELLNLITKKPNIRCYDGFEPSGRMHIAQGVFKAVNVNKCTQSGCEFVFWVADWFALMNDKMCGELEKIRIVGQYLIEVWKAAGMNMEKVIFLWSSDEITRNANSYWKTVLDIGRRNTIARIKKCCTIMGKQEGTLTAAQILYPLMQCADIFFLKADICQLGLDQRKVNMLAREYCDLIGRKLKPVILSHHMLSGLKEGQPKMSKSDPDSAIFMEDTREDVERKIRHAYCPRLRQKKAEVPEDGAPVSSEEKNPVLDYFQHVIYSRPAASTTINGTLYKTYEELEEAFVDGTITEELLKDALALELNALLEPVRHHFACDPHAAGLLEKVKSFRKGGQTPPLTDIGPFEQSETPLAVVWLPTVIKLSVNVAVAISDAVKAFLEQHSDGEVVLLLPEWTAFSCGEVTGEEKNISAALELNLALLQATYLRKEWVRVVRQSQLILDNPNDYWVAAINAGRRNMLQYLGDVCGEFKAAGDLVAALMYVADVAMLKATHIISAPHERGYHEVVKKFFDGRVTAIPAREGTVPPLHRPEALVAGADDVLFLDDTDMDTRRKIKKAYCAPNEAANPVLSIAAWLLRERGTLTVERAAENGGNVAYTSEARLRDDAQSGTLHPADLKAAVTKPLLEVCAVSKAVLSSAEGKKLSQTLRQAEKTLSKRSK
Put plainly: Trypanosoma cruzi tyrosyl tRNA synthetase (TcYRS) _High Tyrosine SOP. Also: in the data most compounds retested in dose-response had high values. It counts as functional. Conditions: 30 µM.

In test [8] the target is T4, Tyrosyl-tRNA synthetase, putative (Trypanosoma cruzi (strain CL Brener)). The test can be described thus: Trypanosoma cruzi tyrosyl tRNA synthetase (TcYRS) SOP. The note with it: 30 µM. The class given is functional.
The target in test [9] is Chromo domain-containing protein 1 (Saccharomyces cerevisiae (strain ATCC 204508 / S288c) (Baker's yeast)) (UniProt P32657). Put plainly: ScCHD-1 Enzyme Inhibition Assay. Also: in the data most compounds retested in dose-response had high values. It counts as functional. Conditions: 30 µM.
Chromo domain-containing protein 1 (Saccharomyces cerevisiae (strain ATCC 204508 / S288c) (Baker's yeast)), sequence (P32657 whole entry, the tested form may be a part): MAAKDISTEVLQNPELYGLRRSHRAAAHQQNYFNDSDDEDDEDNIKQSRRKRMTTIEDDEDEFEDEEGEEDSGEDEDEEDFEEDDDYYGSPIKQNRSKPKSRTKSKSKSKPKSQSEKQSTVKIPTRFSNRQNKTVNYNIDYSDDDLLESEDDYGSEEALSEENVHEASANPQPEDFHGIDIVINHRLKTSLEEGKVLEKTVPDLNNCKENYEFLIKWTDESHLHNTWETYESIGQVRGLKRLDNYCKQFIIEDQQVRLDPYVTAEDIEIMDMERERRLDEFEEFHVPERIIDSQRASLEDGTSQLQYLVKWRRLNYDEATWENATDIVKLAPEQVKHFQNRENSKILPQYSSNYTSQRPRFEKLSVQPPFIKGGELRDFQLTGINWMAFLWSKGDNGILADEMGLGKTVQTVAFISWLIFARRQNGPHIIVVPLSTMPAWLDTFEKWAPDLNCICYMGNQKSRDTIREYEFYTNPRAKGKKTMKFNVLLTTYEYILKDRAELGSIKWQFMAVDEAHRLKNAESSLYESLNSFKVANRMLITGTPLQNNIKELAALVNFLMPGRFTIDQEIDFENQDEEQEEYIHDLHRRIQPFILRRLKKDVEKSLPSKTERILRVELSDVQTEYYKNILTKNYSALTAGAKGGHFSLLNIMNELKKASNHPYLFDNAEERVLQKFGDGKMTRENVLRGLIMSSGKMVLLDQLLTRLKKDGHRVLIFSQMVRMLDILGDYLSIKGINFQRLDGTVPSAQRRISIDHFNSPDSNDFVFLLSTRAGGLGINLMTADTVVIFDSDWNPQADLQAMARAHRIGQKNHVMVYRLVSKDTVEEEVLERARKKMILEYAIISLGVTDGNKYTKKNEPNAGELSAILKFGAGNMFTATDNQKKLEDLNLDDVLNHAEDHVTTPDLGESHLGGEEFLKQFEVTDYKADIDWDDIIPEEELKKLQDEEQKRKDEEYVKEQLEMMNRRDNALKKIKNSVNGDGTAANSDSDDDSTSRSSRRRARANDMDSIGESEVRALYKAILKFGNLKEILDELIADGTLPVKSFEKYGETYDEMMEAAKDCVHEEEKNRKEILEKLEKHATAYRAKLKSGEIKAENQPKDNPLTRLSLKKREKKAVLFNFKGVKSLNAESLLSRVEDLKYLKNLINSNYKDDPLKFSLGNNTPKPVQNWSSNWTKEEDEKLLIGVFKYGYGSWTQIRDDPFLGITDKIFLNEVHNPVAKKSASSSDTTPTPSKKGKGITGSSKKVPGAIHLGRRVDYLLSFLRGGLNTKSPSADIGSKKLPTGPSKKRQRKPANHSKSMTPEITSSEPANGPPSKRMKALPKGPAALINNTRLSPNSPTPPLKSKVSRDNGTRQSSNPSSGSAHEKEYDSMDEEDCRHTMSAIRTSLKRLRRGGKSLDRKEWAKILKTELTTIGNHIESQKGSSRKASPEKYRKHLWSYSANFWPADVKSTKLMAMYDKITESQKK

The source of these data is ChEMBL document CHEMBL3988442, “University of Dundee, Small-Polar-MMV Screening Library” (2021).

For some of these results: Potency and affinity values are given separately.

Protein translocase subunit SecA (Escherichia coli (strain K12)), sequence (P10408 whole entry): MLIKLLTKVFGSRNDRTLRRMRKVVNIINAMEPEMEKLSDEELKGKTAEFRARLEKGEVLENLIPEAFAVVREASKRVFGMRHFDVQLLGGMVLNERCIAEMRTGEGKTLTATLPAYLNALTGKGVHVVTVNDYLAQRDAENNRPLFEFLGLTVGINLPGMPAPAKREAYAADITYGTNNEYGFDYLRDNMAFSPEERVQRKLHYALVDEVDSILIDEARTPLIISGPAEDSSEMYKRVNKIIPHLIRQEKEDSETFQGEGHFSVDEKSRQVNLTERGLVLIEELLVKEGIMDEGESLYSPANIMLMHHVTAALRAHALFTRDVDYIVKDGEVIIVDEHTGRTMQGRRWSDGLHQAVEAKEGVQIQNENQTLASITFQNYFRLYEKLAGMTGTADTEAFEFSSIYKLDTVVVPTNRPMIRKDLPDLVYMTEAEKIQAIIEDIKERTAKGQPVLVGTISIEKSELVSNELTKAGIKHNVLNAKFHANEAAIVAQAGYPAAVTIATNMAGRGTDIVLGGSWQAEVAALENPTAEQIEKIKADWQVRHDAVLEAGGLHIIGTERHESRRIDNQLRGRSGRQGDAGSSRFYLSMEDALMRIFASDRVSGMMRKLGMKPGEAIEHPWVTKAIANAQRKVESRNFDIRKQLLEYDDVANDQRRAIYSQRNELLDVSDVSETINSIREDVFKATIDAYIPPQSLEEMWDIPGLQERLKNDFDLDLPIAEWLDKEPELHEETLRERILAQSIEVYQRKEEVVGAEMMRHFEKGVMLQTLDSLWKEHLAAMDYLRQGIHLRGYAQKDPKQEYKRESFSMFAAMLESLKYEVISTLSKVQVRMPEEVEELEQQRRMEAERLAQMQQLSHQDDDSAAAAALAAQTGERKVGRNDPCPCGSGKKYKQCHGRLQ
Sialic acid-binding Ig-like lectin 9 (Homo sapiens), sequence (Q9Y336 whole entry): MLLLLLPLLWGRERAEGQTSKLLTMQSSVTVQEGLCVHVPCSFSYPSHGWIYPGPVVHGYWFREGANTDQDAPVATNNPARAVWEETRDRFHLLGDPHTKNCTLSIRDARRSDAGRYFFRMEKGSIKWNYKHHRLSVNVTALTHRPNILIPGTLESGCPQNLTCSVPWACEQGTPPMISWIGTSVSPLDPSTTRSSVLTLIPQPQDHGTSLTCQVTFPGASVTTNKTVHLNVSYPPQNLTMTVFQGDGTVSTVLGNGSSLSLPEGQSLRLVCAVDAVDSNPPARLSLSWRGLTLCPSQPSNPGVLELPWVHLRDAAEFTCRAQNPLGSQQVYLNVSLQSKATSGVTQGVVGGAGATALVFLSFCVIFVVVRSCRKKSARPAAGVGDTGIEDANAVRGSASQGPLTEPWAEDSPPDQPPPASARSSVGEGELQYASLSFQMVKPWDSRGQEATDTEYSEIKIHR

For the molecule `Cc1ccc(C(=O)N2CCN(S(C)(=O)=O)CC2)cc1N1CCNC1=O`, the Percent Effect in test [1] was -5.92%; in test [2] it was 8%; in test [3] it was 3.73%; in test [4], 15.8%; with Trypanosoma cruzi it was 2.24%; in test [5] it was 5.73%. Also, the Percent Effect in test [6] is 15.5%; in the test listed under Homo sapiens, 16.6%; in [7], 6.01%; in test [8], 11.1%; in test [9], -6.07%.

Take `CC(C)C(C)NC(=O)Nc1ccc(CS(C)(=O)=O)cc1` (stereo unspecified): the Percent Effect was -5.9% in test [1]; 5.26% in [2]; 7.91% in test [3]; 3.79% in test [4]; 4.77% in the test with Trypanosoma cruzi; -14.2% in test [5]. Also, the Percent Effect in test [6] is 15.6%; in the test listed under Homo sapiens it was 12.9%; in test [7], -5.32%; in [8], 10.4%; in test [9], -1.16%.

As to `CC(C)C(=O)NCC(=O)N(C)C1CCCN(CCc2ccccc2)C1` (stereo unspecified), the Percent Effect in test [1] was -2.17%; in test [2] it was 10.8%; in [3], 0.942%; in [4], 15.5%; in the test on Trypanosoma cruzi, 4.25%; in test [5], -0.952%. The Percent Effect is 11.9% in test [6]; -0.751% in the test filed under Homo sapiens; 3.7% in [7]; 4.88% in [8]; -5.28% in test [9].

For the molecule `CS(=O)(=O)NC[C@]12COC[C@H]1CN(C(=O)c1ccoc1)C2`, the Percent Effect was -3.11% in [1]; 7.79% in test [2]; 7.55% in test [3]; 7.59% in test [4]; -1.87% in the test with Trypanosoma cruzi; 4.52% in test [5]. Moreover, the Percent Effect in [6] is 10.6%; in the test listed under Homo sapiens it was 21.3%; in test [7] it was 5.29%; in test [8], 11.5%; in test [9], -4.91%.

Turning to `Cc1nn(CCn2ccnc2-c2cc3n(n2)CCCNC3)c(C)c1Cl`, the Percent Effect is -4.62% in test [1]; 21.3% in test [2]; -6.15% in [3]; 20.4% in test [4]; 5.75% in the test with Trypanosoma cruzi; 6.25% in [5]. The Percent Effect in test [6] was 16.9%; in the test filed under Homo sapiens, 21.8%; in test [7], 7.1%; in test [8], 23.5%; in test [9], -7.41%.

For `COc1ccc(CNC(=O)C2(C#N)CCCC2)cc1`, the Percent Effect in test [1] is -1.97%; in [2] it was 12.5%; in test [3], -13.3%; in test [4] it was -2.27%; in the test with Trypanosoma cruzi, 3.6%; in [5], -2.65%. The Percent Effect in [6] is 15.1%; in the test filed under Homo sapiens, -14.7%; in test [7], 4.21%; in [8] it was 7.69%; in [9] it was 95.5%.

Turning to `O=C(CCc1ccccc1)Nc1ncccc1OC(F)F`, the Percent Effect is -2.62% in [1]; 6.94% in test [2]; -0.321% in [3]; -1.86% in test [4]; -3.4% in the test with Trypanosoma cruzi; -0.883% in test [5]. Further, the Percent Effect in test [6] is 13.5%; in the test listed under Homo sapiens, -3.51%; in test [7], 1.05%; in test [8], 0%; in test [9], -2.3%.

`O=S(=O)(Nc1cnn(C2CCOCC2)c1)c1ccc(F)c(F)c1`: the Percent Effect in test [1] is -2.82%; in test [2], -2.6%; in [3] it was -3.09%; in test [4] it was 9.32%; in the test with Trypanosoma cruzi, -5.03%; in test [5] it was -8.39%. The Percent Effect in test [6] is 8.01%; in the test listed under Homo sapiens it was -0.875%; in test [7], -1.06%; in test [8], 3.85%; in test [9] it was -2.49%.

Regarding `CCN1CC(C(=O)NC(C)(C)CC(C)(C)C)CC1=O` (stereo unspecified), the Percent Effect in test [1] was -3.13%; in [2], 10.8%; in test [3] it was -0.778%; in test [4], 22.8%; in the test with Trypanosoma cruzi, 4.4%; in test [5] it was 21.1%. For the same molecule, the Percent Effect in test [6] was 5.06%; in the test filed under Homo sapiens, -0.424%; in test [7], 5.38%; in [8], 8.64%; in test [9], -10.2%.

Consider `O=C(COC(=O)Cc1cccs1)NCc1cccc(NC(=O)C2CC2)c1`, for which the Percent Effect is -4.92% in test [1]; 21.1% in test [2]; 1.38% in [3]; -10.9% in test [4]; -3.27% in the test on Trypanosoma cruzi; -1.08% in test [5]. For the same molecule, the Percent Effect in test [6] is 3.47%; in the test filed under Homo sapiens it was 4.04%; in test [7], 5.42%; in [8] it was 16.1%; in test [9], -4.73%.

With `COc1ccc(C2CC(=O)Oc3cc(C)[nH]c(=O)c32)cc1` (stereo unspecified), the Percent Effect in test [1] is -5.52%; in test [2], 6.67%; in test [3], 5.42%; in [4], 2.83%; with Trypanosoma cruzi it was 4.13%; in test [5] it was -0.528%. Further, the Percent Effect in test [6] was 11.1%; in the test filed under Homo sapiens, 3.33%; in test [7], 2.12%; in [8], 5.13%; in test [9] it was -1.69%.
